From PubChem BioAssay come the findings set out here.

The source made the active and inactive calls. No rule for the calls is given here.

By inhibition is commonly meant the share of the control response that was lost under treatment.

A short description of this test: Brca1-Bard1 BiLC signal decrease – luminescence, single concentration, counter-screen for Mdm2/MdmX interaction inhibitor project, confirmation (AID 504668). The following applies: Brca1/Bard1 bimolecular luciferase complementation counterscreen, at 8 µM, active compounds read high. (The purpose of a counterscreen is to sort out artefacts and off-target activity.)
Consider `CCC(=O)Nc1cccc(C(=O)/C=C/c2ccccc2)c1`, for which the inhibition was 34.4% (active).

Take `Cn1c(=O)c(C#N)c(-c2ccc(F)cc2)c2cc(C(=O)c3cc(Cl)cc(Cl)c3O)cnc21`: the inhibition is 29.6% (active).

As to `O=C(N/N=C/c1ccc(O)cc1O)c1ccc(CN2C(=O)c3cccc4cccc2c34)cc1`, the inhibition is 29.2% (active).

As for `Cc1c(C(=O)Nc2cccc(Cl)c2)oc2ccc(S(=O)(=O)N3CCC4(CC3)OCCO4)cc12`, the inhibition was 32.3% (active).

In the case of `CC(=O)NC(c1cccc([N+](=O)[O-])c1)c1ccc2cccnc2c1O` (centres undefined), the inhibition is 23.7% (active).

As for `Cc1ccc2cccc(NS(=O)(=O)c3ccccc3)c2n1`, the inhibition was 23.1% (active).

For the compound `N=c1n(CCN2CCCCC2)c2ccccc2n1CC(O)c1cccc(Br)c1` (centres undefined), the inhibition is 34.4% (active).

As for `CCN(CC)S(=O)(=O)c1ccc2c(c1)C(=NO)c1cc(S(=O)(=O)N(CC)CC)ccc1-2`, the inhibition is 23.7% (active).

For `COc1ccc(C(NC(C)=O)c2cc(Cl)c3cccnc3c2O)cc1` (centres undefined), the inhibition is 29.3% (active).

Take `COc1ccc2nc(N=Nc3ccc(O)c4ccccc34)sc2c1`: the inhibition is 35.3% (active).

With `CCN(CC)S(=O)(=O)c1cc(OC)ccc1N=Nc1ccc(O)c2ncccc12`, the inhibition was 35.8% (active).

Regarding `Cc1cc(Br)cc(/C=N/NC(=O)c2ccc3c(c2)OCO3)c1O`, the inhibition is 33% (active).

For the compound `COc1cc(NC(=S)NC(=O)c2ccc(C(C)(C)C)cc2)ccc1NC(=O)c1cccs1`, the inhibition was 27.7% (active).

For the compound `O=C(Nc1ccc(Cl)cc1)Nc1ccc(Cl)c(Cl)c1`, the inhibition was 26.8% (active).

With `C=C(C(=O)c1ccccc1)C(C)CC(=O)c1ccccc1` (centres undefined), the inhibition was 32.4% (active).

For `OC(CNCc1ccc(-c2ccccc2)cc1)c1ccccc1` (centres undefined), the inhibition was 26.9% (active).

For the compound `O=C(/C=C/c1c(F)cccc1Cl)c1ccc(O)cc1`, the inhibition is 32.3% (active).

Turning to `Cc1ccccc1-c1nc(CN2CCC(C(=O)NCCCN3CC(C)CC(C)C3)CC2)c(C)o1` (centres undefined), the inhibition was 25.7% (active).

Turning to `O=C(C[C@H]1C[C@H](C(=O)N2CCCCC2)[C@@]2(CCc3ccccc3)c3[nH]c4ccc(Cl)cc4c3CCN2C1=O)NCc1cccc(C(F)(F)F)c1`, the inhibition is 34% (active).

Take `C=C1C(=O)C=C[C@]2(C)C[C@@H]3OC(=O)[C@](C)(O)[C@H]3C[C@@H]12`: the inhibition is 25.4% (active).

As for `CN(CC1CCCO1)S(=O)(=O)c1ccc(C(=O)Nc2nc(-c3ccccn3)cs2)cc1` (centres undefined), the inhibition was 27.4% (active).

Take `C[n+]1c2n(c3ccccc31)N=C(c1ccc(-c3ccccc3)cc1)CS2`: the inhibition is 25.5% (active).

As to `COc1ccc(C2Oc3ccccc3C3=C2C(c2cccs2)n2ncnc2N3)cc1` (centres undefined), the inhibition was 29.5% (active).

Turning to `Cc1nc(SCc2nc3cc(Cl)c(F)cc3[nH]2)c2oc3ccccc3c2n1`, the inhibition was 31.6% (active).
